Results on 40 molecules are retold here after PubChem BioAssay (NCI).

About 79,000 compounds went through this panel and 15% of them were active in at least one assay; those are over-represented in the sample as a whole. Values without a mark were called inactive. Calls of active or inactive are those of the source. No stated cut-off is given here; in the data, active means growth inhibition above about 70%; inactive means the rest.

A short description of assay [1]: NCI Yeast Anticancer Drug Screen. Data for the rad50 strain (AID 155).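 Further: 0% = growth of vehicle-only cultures of the same strain.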 The settings on record: S. cerevisiae rad50 strain growth inhibition; at 50.0 µM; hits give high values. The procedure, abridged:
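A DNA repair-deficient yeast mutant serves as the test organism; compound-induced growth inhibition is calculated against vehicle-treated cells.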

Assay [2] can be described thus: NCI Yeast Anticancer Drug Screen. Data for the mec2-1 strain (AID 157). The settings on record: S. cerevisiae mec2-1 strain, at 50.0 µM, hits give high values. Put shortly: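 Each compound was tested on mec2-1 yeast, a strain altered in DNA damage repair or cell cycle control. Growth inhibition is reported relative to vehicle.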
Assay [3] can be described thus: NCI Yeast Anticancer Drug Screen. Data for the sgs1 mgt1 strain (AID 161).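 Further: 0% = growth of cultures given vehicle only.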 The following applies: S. cerevisiae sgs1 mgt1 strain, at 50.0 µM, hits give high values. The procedure, abridged:
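Read-out: growth inhibition vs vehicle controls. Cells: mutant yeast strain deficient in DNA damage repair.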

The nature of assay [4]: NCI Yeast Anticancer Drug Screen. Data for the cln2 rad14 strain (AID 165).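 Further: 0% = growth equal to vehicle treated cultures.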 The following applies: S. cerevisiae cln2 rad14 strain, at 50.0 µM, hits give high values. Put shortly: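 Test compounds were added to cln2 rad14 yeast cultures; inhibition of growth was then determined by comparison with vehicle treatment.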
Assay [5] can be described thus: NCI Yeast Anticancer Drug Screen. Data for the bub3 strain (AID 167). The settings on record: S. cerevisiae bub3 mutant strain, at 50.0 µM, hits give high values. Put shortly: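 Inhibition values come from growth of compound-treated mutant yeast normalised to vehicle-treated controls.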
Assay [6] can be described thus: NCI Yeast Anticancer Drug Screen. Data for the mlh1 rad18 strain (AID 175). The settings on record: S. cerevisiae mlh1 rad18 strain growth inhibition; at 50.0 µM; hits give high values. The procedure, abridged: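 Inhibition values reflect reduced growth of mutant yeast versus vehicle-treated controls following compound exposure; the mutations affect DNA damage repair.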

As for `C=CC1C(C(=O)Nc2ccccc2)CN1C` (stereo not given), the growth inhibition in assay [1] is 7.1%; in assay [2] it was 14.4%; in assay [3], -4.15%; in assay [4], 18.3%; in assay [5], 10.9%; in assay [6], -3.4%.

As to `O=c1c(O)c(-c2ccc(O)cc2O)oc2cc(O)cc(O)c12`, the growth inhibition is -8.35% in assay [1]; -29.2% in assay [2]; -3.55% in assay [3]; 3.5% in assay [4]; -19.4% in assay [5]; -26.8% in assay [6].

Take `O=C1C2Cc3ccccc3CN2C(=O)N1CN1CCN(CN2C(=O)C3Cc4ccccc4CN3C2=O)CC1` (stereo not given): the growth inhibition was -13.1% in assay [1]; -0.05% in assay [2]; -16.6% in assay [3]; -10.9% in assay [4]; -28.6% in assay [5]; -5.8% in assay [6].

As for `CNc1ncnc2c1cnn2-c1ccc(Cl)cc1`, the growth inhibition was -15.8% in assay [1]; -6.85% in assay [2]; -6.75% in assay [3]; -37.4% in assay [4]; 0.3% in assay [5]; 4.25% in assay [6].

In the case of `CCN(CC)Cc1ccc([NH-])c([NH-])c1.CCN(CC)Cc1ccc([NH-])c([NH-])c1.[Cl][Pt+2][Cl].[Cl][Pt+2][Cl].[Cl][Pt+2][Cl]`, the growth inhibition in assay [1] is 27.4%; in assay [2], 36.6%; in assay [3], 35.6%; in assay [4], 25.6%; in assay [5] it was 29.2%; in assay [6], 48.5%.

As to `CC(C)(C)OC(=O)NN(CC(=O)OCc1ccccc1)N=O`, the growth inhibition in assay [1] was 5.35%; in assay [2] it was -2.15%; in assay [3] it was 2.9%; in assay [4], -42.5%; in assay [5], 10.2%; in assay [6], -7.6%.

Regarding `c1ccc(-c2c[s+]cc(-c3ccccc3)c2)cc1`, the growth inhibition was 98.7% (active) in assay [1]; 98.9% (active) in assay [2]; 99.2% (active) in assay [3]; 98.5% (active) in assay [4]; 78.2% (active) in assay [5]; 99.2% (active) in assay [6].

Regarding `O=C(O)CCC(=O)CC1CCCCC1`, the growth inhibition in assay [1] was 36.3%; in assay [2] it was 15.9%; in assay [3], 10.2%; in assay [4], 39.1%; in assay [5], -8.45%; in assay [6] it was 28.2%.

For `O=[N+]([O-])c1ccc(OCCSc2ccccc2)cc1`, the growth inhibition in assay [1] was 9%; in assay [2] it was 33%; in assay [3], 55%; in assay [4] it was 12.6%; in assay [5] it was 60.2%; in assay [6], 12.8%.

`C=C(Cl)CSC(C)(C)C`: the growth inhibition in assay [1] is -9.4%; in assay [2] it was 5.8%; in assay [3], -6.7%; in assay [4], -19.6%; in assay [5], -18.2%; in assay [6] it was -8.5%.

Regarding `N#CCCCCN1CCCCC1`, the growth inhibition in assay [1] was -4.85%; in assay [2] it was -20.9%; in assay [3], -9.95%; in assay [4], 9.8%; in assay [5] it was -14.6%; in assay [6], 13.6%.

For the molecule `O=C1CCCCCC1`, the growth inhibition is 9.95% in assay [1]; -8.9% in assay [2]; 11.2% in assay [3]; -19.2% in assay [4]; -4.45% in assay [5]; 3.4% in assay [6].

With `OCCn1nnc2ccccc21`, the growth inhibition was -0.55% in assay [1]; -2% in assay [2]; -4.35% in assay [3]; 5.35% in assay [4]; 1.7% in assay [5]; -3.7% in assay [6].

As for `Clc1ccc(OCc2nnc3n2N=C(c2ccccc2)CS3)cc1`, the growth inhibition in assay [1] is 36.5%; in assay [2], 7.1%; in assay [3] it was 15.9%; in assay [4], 36.2%; in assay [5], 23.5%; in assay [6] it was 15.9%.

With `CC/C(CCC(=O)OC)=N/Nc1ccc([N+](=O)[O-])cc1[N+](=O)[O-]`, the growth inhibition is 4.05% in assay [1]; 7.25% in assay [2]; 6.9% in assay [3]; -22.6% in assay [4]; -5.9% in assay [5]; -10.6% in assay [6].

Regarding `CNC(=O)Nc1ccc(C(=O)O)cc1`, the growth inhibition was 9.2% in assay [1]; 4.35% in assay [2]; 5.35% in assay [3]; -38.1% in assay [4]; 9.8% in assay [5]; 5.2% in assay [6].

On to `Cc1c(C=O)cc(-c2ccccc2)n1C`, for which the growth inhibition is -16.2% in assay [1]; -3.25% in assay [2]; -4.85% in assay [3]; -8.45% in assay [4]; -7.1% in assay [5]; -1.6% in assay [6].

`O=C1C2=C(c3ccccc31)C(c1ccc(F)cc1)N1C(=O)CCSC1=N2` (stereo not given): the growth inhibition in assay [1] is 45.1%; in assay [2], 19.1%; in assay [3] it was 63%; in assay [4] it was 40.1%; in assay [5], 48.6%; in assay [6], 56.1%.

On to `O=C(NC(CO)C(=O)O)c1ccccc1` (stereo not given), for which the growth inhibition in assay [1] is 6.65%; in assay [2], -14.2%; in assay [3], -14.5%; in assay [4] it was -44.5%; in assay [5], -18.9%; in assay [6] it was -12.9%.

For `COC1(OC)CCC(OC)(OC)C(OC)(OC)C1(OC)OC`, the growth inhibition was 4.75% in assay [1]; 8.1% in assay [2]; 11.7% in assay [3]; -4.2% in assay [4]; -16.2% in assay [5]; 2.75% in assay [6].

As for `O=c1oc2ccc(Br)cc2cc1CCS`, the growth inhibition in assay [1] was 9.9%; in assay [2] it was 21.2%; in assay [3], -4.7%; in assay [4] it was 10.8%; in assay [5], 9.55%; in assay [6], -9.35%.

On to `COc1cc(OC)cc(C2OC3=C(Nc4ccccc4N3)C2=O)c1` (stereo not given), for which the growth inhibition in assay [1] is 12.8%; in assay [2], 16.1%; in assay [3], 23.2%; in assay [4] it was 19.4%; in assay [5], 19.4%; in assay [6], 28.1%.

With `CCNC(=S)NC1CCCCC1`, the growth inhibition in assay [1] is -8.35%; in assay [2], 5.15%; in assay [3], 3.65%; in assay [4], -4.05%; in assay [5], -13.1%; in assay [6], 12.3%.

Turning to `CSc1nnc(CF)c(=O)[nH]1`, the growth inhibition is -1.4% in assay [1]; -1.35% in assay [2]; -12.3% in assay [3]; -4.2% in assay [4]; -7.05% in assay [5]; -14.4% in assay [6].

Take `CCNC(=S)N/N=C/c1cc(OC)ccc1O`: the growth inhibition in assay [1] is -11.7%; in assay [2] it was 23.4%; in assay [3] it was 0.2%; in assay [4], 11%; in assay [5], 23.1%; in assay [6] it was -13.9%.

As for `CC(=O)NNc1nc(C)c(C(/C=C/c2ccccc2O)=N/NC(=O)c2ccncc2)s1`, the growth inhibition was 6.9% in assay [1]; 5.5% in assay [2]; 16.1% in assay [3]; 26.6% in assay [4]; 17.5% in assay [5]; 22.2% in assay [6].

As for `COc1ccc(CCN=C2CCC(C(=O)NCCc3ccc(OC)c(OC)c3)N2)cc1OC` (stereo not given), the growth inhibition in assay [1] is -12.9%; in assay [2] it was -18.9%; in assay [3] it was 2.6%; in assay [4] it was -1.3%; in assay [5] it was -20.5%; in assay [6], -4.25%.

As to `CN(C)CCN1CCc2c([nH]c3ccccc23)C1c1cccnc1` (stereo not given), the growth inhibition in assay [1] is -55.6%; in assay [2], -24.8%; in assay [3], -4.2%; in assay [4] it was 6.25%; in assay [5], -18.2%; in assay [6], -38.2%.

As to `CC(=O)Oc1ccc(C(C)C)cc1`, the growth inhibition in assay [1] is -9.55%; in assay [2], -30.9%; in assay [3], -25.3%; in assay [4], -13.6%; in assay [5] it was -11.2%; in assay [6], -1.6%.

Turning to `CC1(O)CC2(O)C=CC3=C(C(=O)c4cccc(O)c4C3=O)C2(O)C(=O)C1O` (stereo not given), the growth inhibition in assay [1] is 14.2%; in assay [2] it was 4.1%; in assay [3], 30.4%; in assay [4], 15.8%; in assay [5] it was 22.9%; in assay [6] it was 16.6%.

As for `CCCCNC(=O)CC(C)C(=O)O` (stereo not given), the growth inhibition is 2.8% in assay [1]; -1.35% in assay [2]; -6.1% in assay [3]; -20.8% in assay [4]; -1.55% in assay [5]; 6.1% in assay [6].

As to `NC(CSSCC(N)=NC1CCCCC1)=NC1CCCCC1`, the growth inhibition in assay [1] was 6.5%; in assay [2] it was 3.4%; in assay [3] it was 13%; in assay [4] it was 7.35%; in assay [5], -1.45%; in assay [6], 20%.

In the case of `O=C(NC1COB(c2cccc([N+](=O)[O-])c2)OC1c1ccc([N+](=O)[O-])cc1)C(Cl)Cl` (stereo not given), the growth inhibition in assay [1] is 12.8%; in assay [2] it was 27.9%; in assay [3], 5.65%; in assay [4], -23.9%; in assay [5], 15.7%; in assay [6], 63.5%.

Turning to `CC1=C(N2CCCCC2)S(=O)(=O)c2ccccc2C1`, the growth inhibition is 42.6% in assay [1]; 3.6% in assay [2]; 26.5% in assay [3]; -19.6% in assay [4]; 8.15% in assay [5]; 44% in assay [6].

Take `C=CCNC(=O)NCCCC(NC(C)=O)C(=O)NCc1ccccc1` (stereo not given): the growth inhibition is -20.9% in assay [1]; -21.3% in assay [2]; -14.7% in assay [3]; 6.75% in assay [4]; -22.3% in assay [5]; -20.6% in assay [6].

As for `O=S(=O)(Nc1nccs1)c1ccc(Cl)cc1`, the growth inhibition in assay [1] was 25.1%; in assay [2], 46%; in assay [3], 74.2% (active); in assay [4], 20.4%; in assay [5], 33%; in assay [6] it was 68.2%.

`CCCCCCCCCCCCCCCCOc1ccc(-c2cc(=O)n(C)n2C)cc1OC`: the growth inhibition in assay [1] was -14.1%; in assay [2], -27.2%; in assay [3], -9.3%; in assay [4] it was -0.15%; in assay [5], -8.55%; in assay [6], -16.2%.

As for `O=C1c2ccc([N+](=O)[O-])cc2C(=O)N1CCBr`, the growth inhibition in assay [1] was 27.4%; in assay [2] it was -13.2%; in assay [3] it was 16.6%; in assay [4] it was -10.2%; in assay [5], 31.7%; in assay [6] it was 13.1%.

Consider `CCC1N(C)CCCN1C`, for which the growth inhibition in assay [1] was 9.25%; in assay [2], -2.9%; in assay [3] it was 10.2%; in assay [4], 0.95%; in assay [5], 0.9%; in assay [6] it was 6.55%.

With `CS(=O)(=O)N(CCC#N)c1ccc(/C=N/NC(=O)CC(=O)Nc2cccc(Cl)c2)cc1`, the growth inhibition in assay [1] was -6.75%; in assay [2], 18.1%; in assay [3] it was 10.7%; in assay [4], 19.6%; in assay [5], -6.15%; in assay [6], 8.65%.
